Reference: PubChem BioAssay (NCI)
Several values for one entry are separate records, joined by “and”; a condition that tells them apart may be missing. Equal values may be shown once. Compounds without any hit were thinned out: in the full panel of roughly 79,000, 15% have a hit. The source holds several records for some structures; these can differ, active in one and inactive in another. Activity calls are given as the source filed them. No stated cut-off is given here; in the data, active means growth inhibition above about 70%; inactive means the rest.

Assays:
[1] = NCI Yeast Anticancer Drug Screen. Data for the rad52 strain (AID 147);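 further: 0% = growth of vehicle-treated control cultures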; conditions: S. cerevisiae rad52 mutant growth inhibition, stronger effect = higher value
In short: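 Compounds are applied to a genetically defined yeast strain lacking normal DNA damage repair, and inhibition of growth is expressed relative to cultures given vehicle only.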

[2] = NCI Yeast Anticancer Drug Screen. Data for the wt1 strain (AID 149);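 further: 0% = growth of vehicle-treated wt1 cultures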; conditions: S. cerevisiae wt1 strain (SPY 50644) growth inhibition, stronger effect = higher value
In short: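 wt1 strain grown with compound or vehicle; inhibition taken from the growth difference.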

[3] = NCI Yeast Anticancer Drug Screen. Data for the rad50EPP+ strain (AID 151);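 further: 0% = growth of vehicle-treated control cultures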; conditions: S. cerevisiae rad50 mutant strain, stronger effect = higher value
In short: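 Compounds were applied to the rad50EPP+ yeast strain, which bears a defined DNA repair alteration, and growth inhibition was determined relative to vehicle-treated cultures.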

[4] = NCI Yeast Anticancer Drug Screen. Data for the mgt1 strain (AID 153); conditions: S. cerevisiae mgt1 mutant growth inhibition, stronger effect = higher value
In short: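 Strain: mgt1 yeast, one of a set carrying defined DNA damage repair or cell cycle control alterations. Compound-treated growth compared with vehicle.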

[5] = NCI Yeast Anticancer Drug Screen. Data for the rad50 strain (AID 155);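 further: 0% = growth of vehicle-only cultures of the same strain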; conditions: S. cerevisiae rad50 strain growth inhibition, stronger effect = higher value
In short: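 DNA repair mutant yeast, compound exposure, growth read-out; inhibition is taken relative to vehicle.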

[6] = NCI Yeast Anticancer Drug Screen. Data for the mec2-1 strain (AID 157); conditions: S. cerevisiae mec2-1 strain, stronger effect = higher value
In short: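 Strain: mec2-1 (DNA repair/cell cycle alteration). Compound exposure, then growth measured; inhibition expressed relative to vehicle.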

[7] = NCI Yeast Anticancer Drug Screen. Data for the rad14 strain (AID 159);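 further: 0% = growth of vehicle-treated control cultures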; conditions: S. cerevisiae rad14 strain growth inhibition, stronger effect = higher value
In short: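 DNA repair-defective yeast, compound-exposed; % growth inhibition derived by comparison with vehicle-treated controls.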

[8] = NCI Yeast Anticancer Drug Screen. Data for the sgs1 mgt1 strain (AID 161);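 further: 0% = growth of cultures given vehicle only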; conditions: S. cerevisiae sgs1 mgt1 strain, stronger effect = higher value
In short: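 Genetically altered yeast, compound exposure, growth inhibition relative to vehicle.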

[9] = NCI Yeast Anticancer Drug Screen. Data for the CLN2oe strain (AID 163);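 further: 0% = growth of vehicle-only control cultures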; conditions: S. cerevisiae CLN2oe strain, stronger effect = higher value
In short: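 Growth of a genetically modified yeast strain is measured after compound exposure and compared with cultures given vehicle alone.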

[10] = NCI Yeast Anticancer Drug Screen. Data for the cln2 rad14 strain (AID 165);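 further: 0% = growth equal to vehicle treated cultures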; conditions: S. cerevisiae cln2 rad14 strain, stronger effect = higher value
In short: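 Compounds are applied to the cln2 rad14 yeast strain, and growth is then compared with that of vehicle-treated cultures to give inhibition.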

[11] = NCI Yeast Anticancer Drug Screen. Data for the bub3 strain (AID 167); conditions: S. cerevisiae bub3 mutant strain, stronger effect = higher value
In short: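 In this screen, a yeast mutant lacking normal mitotic checkpoint function is challenged with compound. Relative growth versus vehicle gives the inhibition value.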

[12] = NCI Yeast Anticancer Drug Screen. Data for the wt2 strain (AID 169);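 further: 0% = growth of vehicle-treated yeast cultures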; conditions: S. cerevisiae wt2 strain growth inhibition, stronger effect = higher value
In short: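 This strain belongs to a panel of yeast strains with defined genetic alterations in DNA damage repair or cell cycle control. Compounds are applied, and growth inhibition is measured against vehicle-treated cultures.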

[13] = NCI Yeast Anticancer Drug Screen. Data for the mlh1 strain (AID 171);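 further: 0% = growth of vehicle-treated control cultures of the same strain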; conditions: S. cerevisiae mlh1 strain growth inhibition, stronger effect = higher value
In short: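 Growth of the mutant yeast strain after compound exposure, expressed as inhibition relative to vehicle-only controls.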

[14] = NCI Yeast Anticancer Drug Screen. Data for the sgs1 strain (AID 173);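 further: 0% = growth of vehicle-only control cultures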; conditions: S. cerevisiae sgs1 mutant, stronger effect = higher value
In short: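 Growth of a yeast strain bearing a defined genetic alteration is measured after compound treatment. Inhibition is expressed relative to vehicle-only controls.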

[15] = NCI Yeast Anticancer Drug Screen. Data for the mlh1 rad18 strain (AID 175); conditions: S. cerevisiae mlh1 rad18 strain growth inhibition, stronger effect = higher value
In short: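 Read-out is yeast growth inhibition, calculated against vehicle-only controls. The compound was applied to a strain engineered with DNA damage repair alterations.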

[16] = NCI Yeast Anticancer Drug Screen. Data for the rad18 strain (AID 177); conditions: S. cerevisiae rad18 mutant growth inhibition, stronger effect = higher value
In short: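 Growth of the mutant yeast strain after compound exposure, normalised to vehicle-only cultures.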

[17] = at 5.0 µM (retest, dose inferred, filed as 0.5)
[18] = at 50.0 µM (retest, dose inferred, filed as 5.0)

Measured: growth inhibition

CC[n+]1oc(C(=O)c2ccc(Cl)cc2)c(-c2ccccc2)c1-c1ccccc1.[Cl][Fe]([Cl])([Cl])[Cl]
inactive: [1]; at 1.2 µM 4% | [1]; at 3.7 µM 15% | [1]; at 11.0 µM 32% | [1]; at 33.0 µM 57% | [2]; at 1.2 µM 1% | [2]; at 3.7 µM -1% | [2]; at 11.0 µM 4% | [2]; at 33.0 µM 20% | [2]; at 100.0 µM 54% | [3]; at 1.2 µM 16% | [3]; at 3.7 µM 37% | [4]; at 1.2 µM -2% | [4]; at 3.7 µM -3% | [4]; at 11.0 µM -3% | [4]; at 33.0 µM -1% | [4]; at 100.0 µM 48% | [5]; at 1.2 µM 5% | [5]; at 3.7 µM 8% | [5]; [17] 36% | [5]; at 11.0 µM 41% | [5]; at 33.0 µM 62% | [6]; at 1.2 µM 3% | [6]; at 3.7 µM 1% | [6]; [17] 22% | [6]; at 11.0 µM 11% | [6]; at 33.0 µM 26% | [6]; [18] 57% | [6]; at 100.0 µM 69% | [7]; at 1.2 µM 2% | [7]; at 3.7 µM 6% | [7]; at 11.0 µM 12% | [7]; at 33.0 µM 28% | [7]; at 100.0 µM 57% | [8]; [17] 34% | [9]; at 1.2 µM 0% | [9]; at 3.7 µM 2% | [9]; at 11.0 µM 7% | [9]; at 33.0 µM 23% | [9]; at 100.0 µM 56% | [10]; [17] 17% | [10]; [18] 57% | [10]; at 50.0 µM 68.2% | [11]; at 1.2 µM -5% | [11]; at 3.7 µM -1% | [11]; [17] 13% | [11]; at 11.0 µM 8% | [11]; at 33.0 µM 25% | [11]; at 50.0 µM 67.5% | [11]; at 100.0 µM 65% | [12]; at 1.2 µM 0% | [12]; at 3.7 µM -2% | [12]; at 11.0 µM -3% | [12]; at 33.0 µM 13% | [12]; at 100.0 µM 59% | [13]; at 1.2 µM 4% | [13]; at 3.7 µM 1% | [13]; at 11.0 µM 9% | [13]; at 33.0 µM 31% | [14]; at 1.2 µM 0% | [14]; at 3.7 µM -1% | [14]; at 11.0 µM 18% | [14]; at 33.0 µM 59% | [15]; [17] 27% | [16]; at 1.2 µM 4% | [16]; at 3.7 µM 7% | [16]; at 11.0 µM 24% | [16]; at 33.0 µM 49%
active: [1]; at 100.0 µM 75% | [3]; at 11.0 µM 75% | [3]; at 33.0 µM 93% | [3]; at 100.0 µM 99% | [5]; [18] 72% | [5]; at 50.0 µM 82% | [5]; at 100.0 µM 77% | [6]; at 50.0 µM 80% | [8]; [18] 79% | [8]; at 50.0 µM 89.3% | [11]; [18] 70% | [13]; at 100.0 µM 74% | [14]; at 100.0 µM 87% | [15]; [18] 78% | [15]; at 50.0 µM 94.2% | [16]; at 100.0 µM 79%

c1ccc(-c2cnc3ccccc3c2)cc1
inactive: [1]; at 1.2 µM 0% | [1]; at 3.7 µM 3% | [1]; at 11.0 µM 0% | [1]; at 33.0 µM 28% | [2]; at 1.2 µM -7% | [2]; at 3.7 µM -8% | [2]; at 11.0 µM -12% | [2]; at 33.0 µM -12% | [3]; at 1.2 µM 7% | [3]; at 3.7 µM 14% | [3]; at 11.0 µM 37% | [4]; at 1.2 µM -5% | [4]; at 3.7 µM -7% | [4]; at 11.0 µM -6% | [4]; at 33.0 µM -6% | [5]; at 1.2 µM -5% | [5]; at 3.7 µM -3% | [5]; [17] -151% and -148% | [5]; at 11.0 µM 14% | [5]; at 33.0 µM 47% | [5]; [18] 37% and 47% | [6]; at 1.2 µM 3% | [6]; at 3.7 µM -3% | [6]; [17] -52% | [6]; at 11.0 µM -12% | [6]; at 33.0 µM -3% | [6]; [18] 31% and 18% | [6]; at 50.0 µM 56.7% and 56.4% | [7]; at 1.2 µM -2% | [7]; at 3.7 µM 0% | [7]; at 11.0 µM -1% | [7]; at 33.0 µM 18% | [8]; [17] -68% and -66% | [8]; [18] 36% and 47% | [8]; at 50.0 µM 62% and 49.7% | [9]; at 1.2 µM -6% | [9]; at 3.7 µM -7% | [9]; at 11.0 µM -1% | [9]; at 33.0 µM 6% | [10]; [17] -68% and -62% | [10]; [18] -49% and -39% | [10]; at 50.0 µM -14.5% and -17.3% | [11]; at 1.2 µM -6% | [11]; at 3.7 µM 0% | [11]; [17] -51% and -54% | [11]; at 11.0 µM 10% | [11]; at 33.0 µM 30% | [11]; [18] 18% and 54% | [11]; at 50.0 µM 46.5% and 63.5% | [12]; at 1.2 µM -4% | [12]; at 3.7 µM -3% | [12]; at 11.0 µM -5% | [12]; at 33.0 µM -6% | [13]; at 1.2 µM 2% | [13]; at 3.7 µM -9% | [13]; at 11.0 µM -7% | [13]; at 33.0 µM -9% | [14]; at 1.2 µM -3% | [14]; at 3.7 µM -5% | [14]; at 11.0 µM -11% | [14]; at 33.0 µM 12% | [15]; [17] -127% and -135% | [15]; [18] -30% and -44% | [15]; at 50.0 µM 55.5% and 45% | [16]; at 1.2 µM -2% | [16]; at 3.7 µM -3% | [16]; at 11.0 µM 0% | [16]; at 33.0 µM 6%
active: [1]; at 100.0 µM 99% | [2]; at 100.0 µM 98% | [3]; at 33.0 µM 70% | [3]; at 100.0 µM 98% | [4]; at 100.0 µM 96% | [5]; at 100.0 µM 99% | [6]; at 100.0 µM 99% | [7]; at 100.0 µM 99% | [9]; at 100.0 µM 97% | [11]; at 100.0 µM 99% | [12]; at 100.0 µM 98% | [13]; at 100.0 µM 99% | [14]; at 100.0 µM 99% | [16]; at 100.0 µM 99%
70.1% (active) and 62.7% (inactive): [5]; at 50.0 µM
